In PubChem BioAssay (NCI) one finds growth data, which are given here for eight molecules.

Test systems include DU-145 prostate; K-562 leukemia; MALME-3M melanoma; MDA-MB-231 breast; RXF 393 renal; SF-268 CNS; SF-295 CNS; SF-539 CNS; UACC-257 melanoma; M14 melanoma; HCT-15 colon; HT29 colon; SNB-75 CNS; SNB-19 CNS; U251 CNS; PC-3 prostate; SK-MEL-5 melanoma; LOX IMVI melanoma; SK-MEL-28 melanoma; UACC-62 melanoma.
Holding throughout (experiment): NCI-60 one-dose screen, 48 h (100 = growth as untreated, 0 = no growth, -100 = all killed)
What all share (conditions): 10 µM unless noted

This is part of a sample that, as a whole, favours compounds with a hit. Of some 83,000 tested, about 20% had one in any assay.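 Negative percent growth values reflect cell death: -40 means 40% of the cells present at the start died, and -100 means all died.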 Values without a mark were called inactive. Calls of active or inactive are those of the source. The calls were made as follows: active = growth percent below 10; inactive = the rest.

As for `CCOC(=O)c1c(C)nc2c(c1N)/C(=C/c1ccc(OC)cc1)C(=O)N2Cc1ccc(F)cc1`, the growth in the assay on DU-145 prostate is -90.8% (active); in the assay on K-562 leukemia it was 4.12% (active); in the assay on MALME-3M melanoma, -21.3% (active); in the assay with MDA-MB-231 breast, -54.7% (active); with RXF 393 renal, -78.6% (active); in the assay with SF-268 CNS it was -23.6% (active). Further, the growth with SF-295 CNS is -1.56% (active); in the assay on SF-539 CNS, -20.5% (active); in the assay on UACC-257 melanoma, -52.7% (active); with M14 melanoma it was -56% (active); in the assay with HCT-15 colon, -80.6% (active); in the assay with HT29 colon, -75.9% (active). The growth with SNB-75 CNS was -13.7% (active); with SNB-19 CNS, -67.4% (active); in the assay on U251 CNS it was -81.5% (active); in the assay on PC-3 prostate, -52.5% (active); with SK-MEL-5 melanoma it was -87.9% (active); with LOX IMVI melanoma, -93.1% (active). For the same molecule, the growth in the assay on SK-MEL-28 melanoma is -39.9% (active).

On to `COc1cc(-c2cccc([N+](=O)[O-])c2)c(-c2nc(-c3ccccc3)c(-c3ccccc3)n2C2CC2)cc1OC`, for which the growth is 87.1% with DU-145 prostate; 32.6% with K-562 leukemia; 74.2% in the assay on MALME-3M melanoma; 72.4% with MDA-MB-231 breast; 69.1% in the assay on RXF 393 renal; 77% in the assay on SF-268 CNS. For the same molecule, the growth in the assay with SF-295 CNS is 42.7%; with SF-539 CNS, 88.5%; with UACC-257 melanoma, 56.8%; in the assay with M14 melanoma it was 40%; in the assay on HCT-15 colon, 56%; in the assay on SNB-75 CNS, 67.7%. Besides, the growth with SNB-19 CNS is 80.4%; in the assay with U251 CNS, 67.3%; in the assay with PC-3 prostate, 24%; in the assay with SK-MEL-5 melanoma, 52.5%; with UACC-62 melanoma, 53.5%; in the assay on LOX IMVI melanoma, 60.1%. The growth with SK-MEL-28 melanoma was 87.2%.

For `CCCCCCN(CCCCCC)CC(O)c1cccc2ccc(Cl)cc12` (configuration not stated), the growth in the assay on DU-145 prostate is 61.8%; in the assay on K-562 leukemia it was 32.9%; in the assay on MALME-3M melanoma it was 65.6%; with MDA-MB-231 breast, 43.3%; with RXF 393 renal, 24.1%; in the assay with SF-268 CNS, 121%. Besides, the growth in the assay on SF-295 CNS was 42%; in the assay with SF-539 CNS, 65.5%; with UACC-257 melanoma, 74.4%; in the assay with M14 melanoma, 63.3%; with HCT-15 colon, 53.4%; in the assay on HT29 colon, 15.9%. Further, the growth in the assay with SNB-75 CNS is 116%; in the assay on U251 CNS it was 55.2%; with PC-3 prostate, 37.1%; in the assay with SK-MEL-5 melanoma, 61.8%; in the assay on UACC-62 melanoma, 51.4%; with LOX IMVI melanoma, 34.7%. Further, the growth in the assay on SK-MEL-28 melanoma was 87.9%.

Regarding `Nc1ccc(CCCCc2ccccc2)c(Cl)c1`, the growth is 103% with DU-145 prostate; 90.1% in the assay on K-562 leukemia; 106% in the assay with MALME-3M melanoma; 91.2% in the assay with MDA-MB-231 breast; 90.3% in the assay on RXF 393 renal; 83% with SF-268 CNS. In addition, the growth is 104% in the assay on SF-295 CNS; 91.2% in the assay on SF-539 CNS; 89% in the assay on UACC-257 melanoma; 103% in the assay on M14 melanoma; 89% in the assay with HCT-15 colon; 96.3% in the assay on HT29 colon. In addition, the growth is 75.2% in the assay with SNB-75 CNS; 94.6% in the assay with SNB-19 CNS; 77.7% in the assay on U251 CNS; 90.1% in the assay with PC-3 prostate; 96.4% in the assay with SK-MEL-5 melanoma; 99.2% in the assay with LOX IMVI melanoma. Also, the growth in the assay on SK-MEL-28 melanoma is 98.8%.

On to `CN1CCN(C(=O)[C@@]2(C)CC[C@]3(C)CC[C@]4(C)C(=CC[C@@H]5[C@@]6(C)C/C(=C/c7ccncc7)C(=O)C(C)(C)[C@@H]6CC[C@]54C)[C@@H]3C2)CC1`, for which the growth with DU-145 prostate is 76.1%; in the assay on K-562 leukemia, 7.71% (active); with MALME-3M melanoma, 42.3%; in the assay with MDA-MB-231 breast, 69.4%; in the assay with RXF 393 renal it was 46.3%; with SF-268 CNS it was 67.9%. For the same molecule, the growth was 63.6% with SF-295 CNS; 57.7% in the assay with SF-539 CNS; 40.8% in the assay on UACC-257 melanoma; 49.8% with M14 melanoma; 30.2% with HCT-15 colon; 10.9% in the assay with HT29 colon. Moreover, the growth is 62.7% in the assay with SNB-75 CNS; 62.7% in the assay on SNB-19 CNS; 32.6% in the assay on U251 CNS; 23.8% in the assay on PC-3 prostate; 39.3% in the assay on SK-MEL-5 melanoma; 28.5% with LOX IMVI melanoma. Moreover, the growth with SK-MEL-28 melanoma was 48.7%.

On to `Cc1ccc(/C(=N\N=C(N)N)c2ccccc2)cc1`, for which the growth in the assay with DU-145 prostate is 10.4%; with K-562 leukemia, 0.175% (active); in the assay on MALME-3M melanoma, 61.8%; in the assay with MDA-MB-231 breast, 2.26% (active); with RXF 393 renal, 10.4%; in the assay on SF-268 CNS, 36.1%. Also, the growth was 1.44% (active) in the assay with SF-295 CNS; -24.2% (active) with SF-539 CNS; 59% in the assay on UACC-257 melanoma; -43.5% (active) with M14 melanoma; -4.22% (active) in the assay on HCT-15 colon; 3.12% (active) in the assay on HT29 colon. Besides, the growth is 28.5% in the assay on SNB-75 CNS; 9.71% (active) with SNB-19 CNS; 12.7% in the assay with U251 CNS; 14.1% in the assay with PC-3 prostate; -13.4% (active) in the assay with SK-MEL-5 melanoma; 28.3% in the assay with LOX IMVI melanoma. The growth with SK-MEL-28 melanoma was 64.4%.

`O=C(Nc1ccccc1Cl)OCCN1CCOCC1`: the growth is 109% in the assay on DU-145 prostate; 90.6% in the assay on K-562 leukemia; 114% in the assay on MALME-3M melanoma; 111% in the assay with MDA-MB-231 breast; 114% with RXF 393 renal; 107% in the assay on SF-268 CNS. Also, the growth with SF-295 CNS is 103%; in the assay on SF-539 CNS, 105%; with UACC-257 melanoma it was 105%; with M14 melanoma, 90.7%; with HCT-15 colon it was 102%; with HT29 colon, 75.9%. Moreover, the growth in the assay on SNB-75 CNS was 111%; with SNB-19 CNS, 103%; in the assay with U251 CNS, 103%; in the assay on PC-3 prostate it was 77.5%; with SK-MEL-5 melanoma, 108%; in the assay with LOX IMVI melanoma, 102%. Further, the growth in the assay with SK-MEL-28 melanoma was 110%.

With `OC(COc1cccc2ccccc12)CN1CCN(c2ccccc2)CC1` (configuration not stated), the growth in the assay with DU-145 prostate was 109%; in the assay with K-562 leukemia it was 114%; in the assay on MALME-3M melanoma it was 97.7%; with MDA-MB-231 breast it was 96.1%; in the assay with RXF 393 renal, 9.82% (active); with SF-268 CNS, 103%. Also, the growth with SF-295 CNS was 73.3%; in the assay with SF-539 CNS it was 99.8%; in the assay with UACC-257 melanoma, 63.3%; in the assay with M14 melanoma, 86.8%; in the assay with HCT-15 colon, 99.6%; in the assay with HT29 colon, 94%. Moreover, the growth is 81.8% in the assay with SNB-75 CNS; 97.4% with SNB-19 CNS; 95.7% in the assay on U251 CNS; 90.4% with SK-MEL-5 melanoma; 98.2% in the assay with UACC-62 melanoma; 92.1% with LOX IMVI melanoma. Besides, in the assay with SK-MEL-28 melanoma, the growth was 105%.
